Measurements: PubChem BioAssay AID1508622 (National Center for Advancing Translational Sciences (NCATS), 2021)
Active and inactive are the calls of the source. Calls come from the whole dose curve; as a rule, active = well fitted activation curve with a large enough effect; inconclusive = small, poorly fitted or top-dose-only effect; inactive = no such curve, though single readings can be large or run the other way.

Test: Confirmatory qHTS for Identification of Small Molecule Activators of Huntingtin-Antisense Promoter Activity
Details: HEK293 HTT-AS promoter firefly luciferase reporter, 24 h; series mostly up to 57.5 µM; activity change, positive = activation: at the top concentration
How it was run: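 Activity normalized between vehicle control (0%) and zero RLU (-100%) from firefly luminescence (Dual-Glo). Compounds, up to 57.5 uM final, incubated 24 h at 37C on HEK293 reporter cells plated 24 h earlier.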
Potency is the fitted concentration of half-maximal effect.

Structure (SMILES)	activity change, positive = activation	Potency
Cc1oc(-c2ccc(C(=O)NCc3ccccc3F)cc2)nc1COc1ccccc1	-31% (inactive)	–
CCS(=O)(=O)c1ncc(Cl)c(C(=O)NCc2ccc(OC)cc2)n1	-95.5% (inactive)	–
Cc1ccc(NS(=O)(=O)c2ccc(-c3cnc(C4CC4)o3)cc2)cc1N(C)C	-91.1% (inactive)	–
CCN(c1ccccc1)S(=O)(=O)c1c(-c2ccc(C)cc2)csc1C(=O)OC	-32.5% (inactive)	–
COc1ccc(NC(=O)Cn2nc(C(F)(F)F)c3c2CCCC3)cc1OC	-53.1% (inactive)	–
CCc1cccc(-n2nnc(S(=O)(=O)c3ccc(OC)cc3)c2C)c1	-47.9% (inactive)	–
O=C(Nc1cccc(C(=O)N2CCN(c3ccc(Cl)cc3)CC2)c1)c1nsc2ccccc12	–	151 nM (active)
COc1ccc(-c2nc(CNS(=O)(=O)c3ccc(F)cc3)cs2)cc1	-77.2% (inactive)	–
CC1=C(C(=O)OCc2ccc(C)cc2)C(c2ccccc2Cl)CC(=O)N1 (stereo unspecified)	-40% (inactive)	–
CC1CCN(C(=O)CN2c3ccc(Br)cc3-c3ccccc3S2(=O)=O)CC1	–	2690 nM (active)
O=C(Nc1ccc(Br)cc1)c1ccc(Br)c(S(=O)(=O)N2CCCCC2)c1	-81.9% (inactive)	–
N#CCNC(=O)c1ccc(-c2ccnc(Nc3ccc(N4CCOCC4)cc3)n2)cc1	-24.8% (inactive)	–
O=C(Cn1c(=O)oc2cc(S(=O)(=O)N3CCCCC3)ccc21)NCc1ccc(F)cc1	-27.8% (inactive)	–
CCc1ccc(C2CC(=O)Nc3c2c(C)nn3-c2nc(C)cc(C)n2)cc1 (stereo unspecified)	-13% (inactive)	–
O=C1CCCc2cc(S(=O)(=O)NCC3CCC(C(=O)Nc4ccccc4F)CC3)ccc2N1 (stereo unspecified)	-31.8% (inactive)	–
CCOc1ccccc1CNC(=O)c1ccc2nc(Cc3ccc(OC)cc3)oc2c1	-20.2% (inactive)	–
